Consider 17 molecules from PubChem BioAssay (NCATS).

Values without a mark were called inactive. Inconclusive results are not listed. Active and inactive are the calls of the source. Unless noted, the call rests on the fitted dose curve; in most records, active means well fitted curve in the direction sought with a large enough effect; inconclusive means small, poorly fitted or top-dose-only effect, or another doubt; inactive means no such curve, though single readings can be large; an effect the other way counts as inactive or inconclusive.

The nature of assay [1]: qHTS assay for measurement of the activity of small molecule inhibitors on Zika virus induced Caspase-3 activity in human iPSC derived neural progenitor cells (hNPCs) (AID 1224857). Further: nearly all actives have a fitted effect of over 65% in size. Particulars: hNPCs ZIKV-induced caspase-3/7, Caspase-Glo luminescence, 6 h; series mostly up to 45.7 µM. The gist of the method:
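Quantitative HTS format: human iPSC neural progenitors, 1 h compound pretreatment, ZIKV 2 FFU/cell for 6 h at 37 C. Percent inhibition derived from luminescent caspase-3/7 signal between uninfected and infected controls.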

Assay [2] is described as follows: qHTS assay for measurement of the activity of small molecule inhibitors on Zika virus induced Caspase-3 activity in human astrocytoma cells (AID 1224859). As to conditions: SNB-19 ZIKV-induced caspase-3/7, luminescence, 6 h; series mostly up to 45.7 µM. The gist of the method: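 Readout is luminescence from Caspase-Glo 3/7 added after a 6 h ZIKV infection (2 FFU/cell) of compound-pretreated (1 h) SNB-19 cells; data expressed as % inhibition versus uninfected and infected wells.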

Assay [3] is described as follows: qHTS assay to identify small molecule inhibitors of chordoma cells - UCH-1 (AID 1259355). Further: nearly all actives have a fitted effect of over 55% in size. As to conditions: UCH-1 chordoma viability, CellTiter-Glo, 48 h, combination, with auranofin plus four topoisomerase inhibitors; series mostly up to 46.1 µM. The gist of the method: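 A 48hr growth-inhibition format: each drug tested at 15 concentrations together with added auranofin, camptothecin, doxorubicin, rubitecan and topotecan, with cell viability quantified as CellTiter-Glo luminescence.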

A short description of assay [4]: qHTS assay to identify small molecule inhibitors of chordoma cells - UCH-2 (AID 1259356). Particulars: UCH-2 chordoma viability, CellTiter-Glo ATP luminescence, 48 h; series mostly up to 46.1 µM.
A short description of assay [5]: NS1 protein of Zika virus - qHTS assay to identify small molecule inhibitors in human HEK 293 cells (AID 1347053). Further: nearly all actives have a fitted effect of over 55% in size. Particulars: HEK293 ZIKV MR766 infection, NS1 TR-FRET, 24 h; series mostly up to 46.1 µM. The gist of the method: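 Compound-treated (1 h pre-infection) HEK 293 cells infected with ZIKV MR766, MOI = 0.5; after 24 h at 37 C, NS1 read by TR-FRET; data normalized to uninfected and infected controls.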

A short description of assay [6]: qHTS of pediatric cancer cell lines to identify multiple opportunities for drug repurposing: Primary screen for TC32 cells (AID 1347089). Further: nearly all actives have a fitted effect of over 60% in size. Further: potency means the concentration at half of the fitted maximal effect. As to conditions: TC32 Ewing sarcoma viability, CellTiter-Glo luminescence, 48 h; series mostly up to 45.8 µM. The gist of the method: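 Measured quantity: luminescence from CellTiter-Glo, reflecting metabolically active TC32 cells following 48 h of compound. Curves came straight from multi-point titrations, with 8 or 11 points in primary and 11 in confirmatory screening.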

Assay [7] in a line: P-glycoprotein substrates identified in KB-8-5-11 adenocarcinoma cell line, qHTS therapeutic library screen (AID 1346987). Further: nearly all actives have a fitted effect of over 65% in size. Further: potency means the concentration at half of the fitted maximal effect. As to conditions: KB-8-5-11 (P-gp overexpressing) viability, CellTiter-Glo, 72 h; series mostly up to 44.5 µM. An outline of the steps: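 In this qHTS, P-gp-rich KB-8-5-11 cells received library compounds across a concentration range. Viability was quantified by luminescence after 72 h at 37 degree C.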

The target of assay [8] is Atrial natriuretic peptide receptor 1 (Homo sapiens) (UniProt P16066). Briefly: Natriuretic polypeptide receptor (hNpr1) antagonism - Pilot screen (AID 1347049; calls by dose curve;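 further: HEK293 cells with hNpr1 and GloSensor cGMP luciferase stimulated by 0.1 nM hNppA; agonist-evoked cGMP luminescence read 20 min after hNppA addition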). As to conditions: hNpr1 cells, antagonist mode cGMP read-out; series mostly up to 57.5 µM. The gist of the method: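 Cells expressing receptor plus cGMP biosensor are seeded and incubated overnight at 37C, then loaded with GloSensor reagent (2% final) at room temperature for 2 h. Library compounds go on for 30 min. A pre-read precedes agonist (hNppA, 0.1 nM final) and a 20-min readout.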
Sequence of Atrial natriuretic peptide receptor 1 (Homo sapiens) (P16066 whole entry, looked up): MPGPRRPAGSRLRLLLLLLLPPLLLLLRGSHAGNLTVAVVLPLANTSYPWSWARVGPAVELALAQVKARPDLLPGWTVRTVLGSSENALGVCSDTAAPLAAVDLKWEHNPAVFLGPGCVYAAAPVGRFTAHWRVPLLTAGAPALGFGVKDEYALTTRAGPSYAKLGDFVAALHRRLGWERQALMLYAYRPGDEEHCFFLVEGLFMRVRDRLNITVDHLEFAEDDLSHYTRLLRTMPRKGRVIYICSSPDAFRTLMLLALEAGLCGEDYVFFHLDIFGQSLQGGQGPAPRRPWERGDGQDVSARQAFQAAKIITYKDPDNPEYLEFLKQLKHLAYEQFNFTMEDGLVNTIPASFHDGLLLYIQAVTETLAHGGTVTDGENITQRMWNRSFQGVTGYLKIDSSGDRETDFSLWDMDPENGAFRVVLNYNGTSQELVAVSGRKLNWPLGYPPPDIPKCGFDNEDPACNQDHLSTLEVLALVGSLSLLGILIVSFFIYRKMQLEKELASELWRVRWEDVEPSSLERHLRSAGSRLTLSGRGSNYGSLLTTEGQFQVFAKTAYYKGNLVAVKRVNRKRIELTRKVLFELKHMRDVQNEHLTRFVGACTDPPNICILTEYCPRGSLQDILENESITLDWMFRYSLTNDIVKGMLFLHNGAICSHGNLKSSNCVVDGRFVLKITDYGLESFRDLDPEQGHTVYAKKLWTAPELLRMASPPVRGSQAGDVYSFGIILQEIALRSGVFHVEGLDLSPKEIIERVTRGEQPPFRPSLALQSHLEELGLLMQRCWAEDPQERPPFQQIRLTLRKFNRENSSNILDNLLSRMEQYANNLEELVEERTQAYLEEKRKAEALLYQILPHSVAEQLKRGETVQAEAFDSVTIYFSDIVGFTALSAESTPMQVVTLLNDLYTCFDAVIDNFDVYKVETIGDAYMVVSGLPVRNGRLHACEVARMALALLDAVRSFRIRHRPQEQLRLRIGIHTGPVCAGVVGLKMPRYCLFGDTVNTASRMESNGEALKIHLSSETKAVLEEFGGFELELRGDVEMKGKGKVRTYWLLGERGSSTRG

In assay [9] the target is Atrial natriuretic peptide receptor 2 (Homo sapiens) (UniProt P20594). Briefly: Natriuretic polypeptide receptor (hNpr2) antagonism - Pilot subtype selectivity assay (AID 1347050; calls by dose curve). As to conditions: NPR2-expressing cells, cGMP antagonist-mode read-out; series mostly up to 38.3 µM. An outline of the steps:
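Read-out: GloSensor luminescence (CCD imager), baseline vs post-stimulation. HEK293 cells expressing hNpr2; compounds pre-incubated 30-50 min at ambient temperature; hNppC 1 nM final, 20 min.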

Assay [10] concerns the target T1, Tyrosine-protein phosphatase non-receptor type substrate 1 (Homo sapiens) + Leukocyte surface antigen CD47 (Homo sapiens) (UniProt P78324+Q08722). Nature of the assay: CD47-SIRPalpha protein protein interaction - LANCE assay qHTS validation (AID 1347057; active means well fitted curve in the direction sought with a large enough effect in the signal ratio, with a control signal flat, not every such curve was filed as active; the % refers to the signal ratio). As to conditions: Recombinant CD47-His / biotin-SIRPalpha, TR-FRET ratio; series mostly up to 38.3 µM. An outline of the steps: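 Inhibition of soluble CD47/SIRPalpha ectodomain association by titrated compounds, measured as 665/615 nm time-resolved FRET ratio after sequential 30 min room-temperature incubations.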

Assay [11] deals with T1, Tyrosine-protein phosphatase non-receptor type substrate 1 (Homo sapiens) + Leukocyte surface antigen CD47 (Homo sapiens). Briefly: CD47-SIRPalpha protein protein interaction - HTRF assay qHTS validation (AID 1347058; active means well fitted curve in the direction sought with a large enough effect in the signal ratio, not every such curve was filed as active; the % refers to the signal ratio). As to conditions: TR-FRET HTRF CD47-His / biotin-SIRPalpha binding, ratio 665/615; series mostly up to 38.3 µM. The gist of the method: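 Soluble extracellular domains (6His-CD47, Avi-tag-biotinylated SIRPalpha) in PBS pH 7.4 with 0.05% IGEPAL CA-630. Compounds were preincubated 30 min at RT with CD47 and anti-His-Eu, then SIRPalpha and SAV-XL665 were added. TR-FRET 665/615 ratio.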

Assay [12] has the same target. Nature of the assay: CD47-SIRPalpha protein protein interaction - Alpha assay qHTS validation (AID 1347059).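 Further: bead proximity luminescence from CD47 binding SIRPalpha after compound preincubation with SIRPalpha.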 Particulars: AlphaScreen CD47-His/biotin-SIRPalpha binding, LOPAC; series mostly up to 38.3 µM. The gist of the method:
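In PBS (pH 7.4) with 0.05% IGEPAL CA-630, compound is preincubated with biotin-Avi-SIRPalpha ectodomain before His-CD47 ectodomain and affinity beads are added. Light-protected room-temperature incubations; AlphaScreen readout.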

The target of assay [13] is Parathyroid hormone/parathyroid hormone-related peptide receptor (Homo sapiens) (UniProt Q03431). Briefly: qHTS for PTHR1 Agonists: Optimization Screen against the NCGC LOPAC library (AID 1347079). Particulars: HEK293 GP2 PTHR1 GloSensor cAMP luminescence, 1 h; series mostly up to 57.1 µM. An outline of the steps: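 Signal increase flags agonism. GP2 cells, derived from HEK-293, express human PTHR1 and a GloSensor cAMP construct.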
Sequence of Parathyroid hormone/parathyroid hormone-related peptide receptor (Homo sapiens) (Q03431 whole entry, looked up): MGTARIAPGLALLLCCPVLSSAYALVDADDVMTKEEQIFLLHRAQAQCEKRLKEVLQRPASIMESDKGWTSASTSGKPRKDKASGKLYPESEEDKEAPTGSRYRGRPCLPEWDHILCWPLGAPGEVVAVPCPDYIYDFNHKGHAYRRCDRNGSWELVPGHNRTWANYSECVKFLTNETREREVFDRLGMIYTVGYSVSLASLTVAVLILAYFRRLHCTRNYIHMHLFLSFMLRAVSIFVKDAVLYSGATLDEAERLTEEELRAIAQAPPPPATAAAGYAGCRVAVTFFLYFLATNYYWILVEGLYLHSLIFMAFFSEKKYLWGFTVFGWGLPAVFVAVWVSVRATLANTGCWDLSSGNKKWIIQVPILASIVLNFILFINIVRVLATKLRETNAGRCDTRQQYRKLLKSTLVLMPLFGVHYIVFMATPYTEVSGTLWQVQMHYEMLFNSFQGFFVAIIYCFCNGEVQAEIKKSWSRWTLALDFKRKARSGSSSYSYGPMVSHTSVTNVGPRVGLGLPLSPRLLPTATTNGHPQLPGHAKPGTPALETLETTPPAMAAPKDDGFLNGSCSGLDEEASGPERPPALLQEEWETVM

Assay [14] can be described thus: Identifying Small Molecule Inhibitors of Pancreatic Cancer Stem Cells (SN12C, Adherent) (AID 1259358).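 Further: potency means the concentration at half of the fitted maximal effect; cell survival measured after 48 h of compound exposure.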 As to conditions: viability/growth inhibition. The gist of the method:
(§1)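 Viability is scored by CellTiter-Glo luminescence 48 h after dosing, expressed as percent activity against vehicle and no-cell references. Spheroid formats rely on cells cultured 14 days in stem cell media beforehand.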

Assay [15] can be described thus: Identifying Small Molecule Inhibitors of Pancreatic Cancer Stem Cells (Panc1, Spheroid) (AID 1259359).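 Further: potency means the concentration at half of the fitted maximal effect; compound exposure lasted 48 h before reading.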 Particulars: Panc1 spheroid cancer stem cell viability. An outline of the steps: as §1
A short description of assay [16]: Identifying Small Molecule Inhibitors of Pancreatic Cancer Stem Cells (SN12C, Spheroid) (AID 1259360). Further: potency means the concentration at half of the fitted maximal effect. As to conditions: SN12C spheroid viability. An outline of the steps:
as §1

Assay [17] is described as follows: Identifying Small Molecule Inhibitors of Pancreatic Cancer Stem Cells (A278, Adherent) (AID 1259361).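 Further: viability read after 48 h compound exposure; nearly all actives have a fitted effect of over 35% in size.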 An outline of the steps:
as §1

T1 sequence (P78324 whole entry, looked up, the tested form may be a part): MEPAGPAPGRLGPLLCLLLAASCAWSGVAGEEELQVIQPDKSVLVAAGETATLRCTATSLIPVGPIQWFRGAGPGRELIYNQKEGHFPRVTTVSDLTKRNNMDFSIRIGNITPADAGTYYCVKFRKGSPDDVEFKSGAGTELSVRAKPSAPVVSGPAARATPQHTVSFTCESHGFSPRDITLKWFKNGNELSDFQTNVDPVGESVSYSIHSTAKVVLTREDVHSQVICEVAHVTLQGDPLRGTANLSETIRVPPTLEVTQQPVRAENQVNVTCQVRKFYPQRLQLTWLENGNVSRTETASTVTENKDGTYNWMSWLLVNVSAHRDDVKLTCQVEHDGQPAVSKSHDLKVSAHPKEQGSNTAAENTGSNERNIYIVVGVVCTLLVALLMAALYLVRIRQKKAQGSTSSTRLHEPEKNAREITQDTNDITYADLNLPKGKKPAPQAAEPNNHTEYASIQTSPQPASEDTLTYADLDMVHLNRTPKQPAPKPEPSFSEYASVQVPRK
T1 sequence (Q08722 whole entry, looked up, the tested form may be a part): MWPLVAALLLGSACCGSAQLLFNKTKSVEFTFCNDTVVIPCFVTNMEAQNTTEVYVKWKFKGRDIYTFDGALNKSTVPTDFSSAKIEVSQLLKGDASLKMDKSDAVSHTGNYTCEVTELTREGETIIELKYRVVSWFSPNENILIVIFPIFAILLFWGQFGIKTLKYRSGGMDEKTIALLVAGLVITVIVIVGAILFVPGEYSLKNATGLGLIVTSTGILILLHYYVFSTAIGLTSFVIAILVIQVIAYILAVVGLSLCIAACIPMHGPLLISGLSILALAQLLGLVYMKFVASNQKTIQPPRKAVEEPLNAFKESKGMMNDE
Sequence of Atrial natriuretic peptide receptor 2 (Homo sapiens) (P20594 whole entry, looked up): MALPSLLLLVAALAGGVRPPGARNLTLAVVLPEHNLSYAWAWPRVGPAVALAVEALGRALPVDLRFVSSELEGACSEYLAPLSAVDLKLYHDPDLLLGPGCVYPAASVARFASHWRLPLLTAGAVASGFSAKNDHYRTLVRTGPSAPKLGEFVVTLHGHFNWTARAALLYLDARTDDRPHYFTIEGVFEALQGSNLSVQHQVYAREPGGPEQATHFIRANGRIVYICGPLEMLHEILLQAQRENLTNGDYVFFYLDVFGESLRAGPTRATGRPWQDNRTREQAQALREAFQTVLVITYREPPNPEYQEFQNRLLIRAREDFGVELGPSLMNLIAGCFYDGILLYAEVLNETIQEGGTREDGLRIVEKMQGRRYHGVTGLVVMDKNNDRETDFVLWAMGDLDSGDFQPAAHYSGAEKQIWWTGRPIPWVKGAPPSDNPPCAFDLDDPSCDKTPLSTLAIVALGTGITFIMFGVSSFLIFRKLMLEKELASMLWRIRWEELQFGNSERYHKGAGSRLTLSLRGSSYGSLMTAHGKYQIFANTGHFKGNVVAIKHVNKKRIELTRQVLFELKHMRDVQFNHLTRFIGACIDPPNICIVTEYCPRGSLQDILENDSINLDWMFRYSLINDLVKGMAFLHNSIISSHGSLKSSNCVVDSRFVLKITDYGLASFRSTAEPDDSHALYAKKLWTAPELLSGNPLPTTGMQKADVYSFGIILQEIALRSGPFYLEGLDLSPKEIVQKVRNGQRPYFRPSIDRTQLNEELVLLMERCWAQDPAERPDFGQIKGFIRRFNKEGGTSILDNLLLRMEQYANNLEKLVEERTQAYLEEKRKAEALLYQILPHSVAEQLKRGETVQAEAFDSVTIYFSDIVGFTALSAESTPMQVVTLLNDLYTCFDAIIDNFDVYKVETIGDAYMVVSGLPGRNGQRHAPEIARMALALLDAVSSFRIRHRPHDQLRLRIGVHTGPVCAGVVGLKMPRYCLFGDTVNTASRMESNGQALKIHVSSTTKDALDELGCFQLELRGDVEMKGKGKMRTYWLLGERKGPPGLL

`CCOC(=O)/C=C(C)/C=C/C=C(C)/C=C/c1c(C)cc(OC)c(C)c1C`: the molecule was classed as inactive in assay [1] and in [2]. In addition, the Potency entry in assay [3], in assay [4], in [5] and in assay [6] was “inactive” in each case.
For `CC(Cc1ccccc1)(NC(=O)CN)c1ccccc1` (stereo not drawn), the result in assay [1] and in assay [2] was inactive. Besides, the Potency result in [3], in assay [7], in [5] and in assay [6] was “inactive” throughout.
For the molecule `C[C@H]1[C@H](NC(=O)/C(=N/OC(C)(C)C(=O)O)c2csc(N)n2)C(=O)N1S(=O)(=O)O` (stereo in doubt), the call in [1] and in assay [2] was inactive. For the same molecule, the Potency result in assay [3], in assay [4], in [5] and in [6] was “inactive” throughout.
Turning to `C[C@]12CC[C@H]3[C@@H](CCC4=CC(=O)CC[C@@]43C)[C@@H]1CC[C@@H]2C(=O)CO`, the call in assay [1] and in [2] was inactive. Moreover, the Potency result in assay [3], in assay [4], in assay [5] and in assay [6] was “inactive” each time.
In the case of `CN(C(=O)CN(CCO)CC(=O)N(C)C(C)(C)Cc1ccccc1)C(C)(C)Cc1ccccc1`, the molecule was called inactive in assay [1] and in assay [2]. Also, the Potency result in [4] is “inactive”.
`Cc1cc(=O)n(-c2ccccc2)n1C`: the outcome in assay [1] and in [2] was inactive. Also, the Potency result in assay [4], in assay [7], in assay [5] and in assay [6] was “inactive” in each case.
As to `CCCC1O[C@@H]2C[C@H]3[C@@H]4CCC5=CC(=O)C=C[C@]5(C)[C@H]4[C@@H](O)C[C@]3(C)[C@]2(C(=O)CO)O1` (stereo partly drawn), the molecule was called inactive in [1], in assay [2], in assay [8], in assay [9], in assay [10] and in assay [11]. For the same molecule, in assay [13], the molecule was classed as inactive. The Potency result in assay [4], in assay [7], in [5] and in [12] was “inactive” each time.
`Oc1cc(O)c2c(c1)O[C@H](c1ccc(O)c(O)c1)[C@H](O)C2`: the call in [1] and in assay [2] was inactive. Also, the Potency result in [4], in assay [7], in assay [5] and in [6] was “inactive” throughout.
Take `CN1C2CCC1CC(OC(=O)c1c[nH]c3ccccc13)C2` (stereo not drawn): the result in [1], in [2], in [8], in [9], in [10] and in [11] was inactive. For the same molecule, the molecule was classed as inactive in assay [13]. Moreover, the Potency entry in assay [3], in assay [5] and in assay [12] was “inactive” in each case.
On to `CN1[C@@H]2CC[C@H]1CC(OC(=O)c1c[nH]c3ccccc13)C2` (stereo partly drawn), for which the outcome in assay [1] and in assay [2] was inactive. The Potency result in assay [4], in [7], in assay [5] and in assay [6] was “inactive” each time.
Consider `CC(C)(Oc1ccc(Cl)cc1)C(=O)O`, for which the outcome in assay [1] and in assay [2] was inactive. The Potency entry in assay [3], in assay [5] and in assay [6] was “inactive” each time.
For `Cc1c(C)n(CCN(C)C)c2ccc(C(=O)OCCN(C)C)cc12`, the molecule was classed as inactive in [1] and in [2]. Further, the Potency entry in assay [3], in assay [5] and in [6] was “inactive” in each case.
On to `C[C@]12CC[C@@H]3c4ccc(O)cc4CC[C@H]3[C@@H]1CC[C@@H]2O`, for which the molecule was called inactive in assay [1], in assay [2], in [8], in assay [9] and in assay [13]. Also, the Potency entry in [4] and in assay [5] was “inactive” throughout. For the same molecule, the Potency in assay [7] was 6.51 µM (active).
As to `Cc1cc(N)c2cc(NC(=O)Nc3ccc4nc(C)cc(N)c4c3)ccc2n1`, the result in assay [1] and in assay [2] was inactive. Further, the Potency entry in assay [3], in assay [7], in [5] and in [6] was “inactive” each time.
On to `COc1cccc2c1C(=O)c1c(O)c3c(c(O)c1C2=O)C[C@@](O)(C(=O)CO)C[C@@H]3O[C@H]1C[C@H](N)[C@H](O)[C@H](C)O1`, for which the outcome in assay [1] and in assay [2] was inactive. The Potency entry in assay [4] and in assay [7] was “inactive” in each case. For the same molecule, the Potency in assay [14] was 3.32 µM (active); in assay [15], 5.9 µM (active); in [16], 18.7 µM (active); in assay [6], 0.745 µM (active). The IC50 (viability decrease) in assay [17] is 0.418 µM (active).
`CCCCCCCCCCCCCCCC[N+](C)(C)CCN(Cc1ccc(OC)cc1)c1ncccn1`: the molecule was classed as inactive in [1] and in [2]. The Potency result in assay [4] and in assay [7] was “inactive” in each case.
With `C#C[C@]1(O)CC[C@H]2[C@@H]3CCC4=CC(=O)CC[C@@H]4[C@H]3CC[C@@]21C`, the molecule was called inactive in assay [1] and in [2]. In addition, the Potency result in assay [3], in assay [5] and in [6] was “inactive” throughout.
